# Only a selection was taken, and hits are over-represented in it overall.
# Pf apPOL inh = Pf-apPOL DNA polymerase inhibition; Recombinant Pf-apPOL, molecular beacon fluorescence, 1.5 h; inhibition, % at 10 µM; 210,000 compounds, 0.25% hits
# mHTT CaM bind = inhibitors of human mutant huntingtin-calmodulin interaction. P42858. AlphaScreen His-mHTT/GST-CaM binding, luminescence. inhibition, % at 15 µM. 190,000 compounds, 3.6% hits
# Numbers stand for hits; 0 = inactive; - = no result given. Rule as the data show it: active = inhibition above about 50%; inactive = the rest.
SMILES,Pf apPOL inh,mHTT CaM bind
O=C(CCS(=O)(=O)c1cc(Br)cc2c1N(C(=O)C1CC1)CC2)N1CCCCC1,0,0
Cc1ccc(C(=O)N2CCc3c(nc4cc(-c5ccccc5Cl)[nH]n4c3=O)C2)cn1,0,0
COc1ccc(-n2nc3c(c2NC(=O)c2ccc(C(C)(C)C)cc2)CSC3)cc1,0,100.0
O=C(NCc1ccc(F)cc1)N1CCC2(CC1)Nc1cc(F)ccc1-n1cccc12,0,59
CCN(C)C(=O)C(C1CCCC1)N1CCN(C(=O)c2ccccc2)CC1 (configuration not stated),0,0
Cc1ccc(C2CC(=O)Nc3n[nH]c(-c4ccccc4)c32)cc1 (configuration not stated),0,0
COc1cccc(C2CC(=O)Nc3n[nH]c(C)c32)c1OCc1ccccc1 (configuration not stated),0,0
Cc1ccc(-c2csc(/C(C#N)=C/c3cccc(O)c3)n2)cc1,0,97
Cc1ccc2[nH]c3c(c2c1)CCCC3NCCCN(C)C (configuration not stated),0,0
COc1ccccc1C1CC(c2cccc(F)c2)=NN1C(=O)CN1CCN(C)CC1 (configuration not stated),0,99
Cc1[nH]c2ccccc2c1C(Nc1cccc(C(F)(F)F)c1)c1cccnc1 (configuration not stated),0,0
Cc1[nH]c(=O)[nH]c(=O)c1CCc1nnc(SCC(=O)Nc2ccccn2)o1,0,0
Cc1ccc(C(=O)NCCc2ccccc2)cc1,0,0
Cc1cccc(NC(=O)Cn2c(=O)n(-c3ccccc3)c3ncccc32)c1,0,0
O=[N+]([O-])C(=C1SCCS1)C(=C(Cl)Cl)N1CCOCC1,0,0
O=[N+]([O-])c1ccccc1C1CC(c2ccccc2)=NN1 (configuration not stated),0,61.0
CCOC(=O)Cc1nc(-c2ccccn2)n[nH]1,0,98
COc1ccc(Cl)cc1C(=O)Nc1ccc(-c2nc3ccccc3[nH]2)cc1,0,90
CC1(C)C(C=C(Cl)Cl)C1C(=O)Nc1cccc(C(F)(F)F)c1 (configuration not stated),0,53
Clc1ccc2c(c1)C1C=CCC1C(c1cccc3ccccc13)N2 (configuration not stated),-,65
Cc1cccc(CNC(=O)c2cc(NC(=O)C(C)C)cc3nc(C)ccc23)c1,0,0
COc1cc(/C=C/[N+](=O)[O-])cc(Cl)c1OCc1cccc(C(=O)O)c1,0,57
COc1ccc(CC(=O)Nc2c3c(nn2-c2ccc(C)cc2C)CSC3)cc1,0,0
CN1C(=O)C(CC(=O)Nc2ccccc2[N+](=O)[O-])SC1=Nc1ccccc1 (configuration not stated),0,0
CC(=O)Nc1nc(C)c(-c2csc(Nc3ccc([N+](=O)[O-])cc3)n2)s1,0,0
SMILES,Pf apPOL inh,mHTT CaM bind
Cc1ccc(COC[C@H](CC(C)C)N2CCN(C(=O)c3cccc(C(F)(F)F)c3)CCC2=O)cc1,0,91
COc1cccc(Cn2cccc2-c2nc(-c3ccncc3)no2)c1,0,0
Cc1noc(-c2ccc3c(c2)OCO3)c1C(=O)NC(C)c1ccccc1 (configuration not stated),0,0
O=C(Nc1nc(NC(=O)c2ccccc2)n(-c2ccccc2)n1)c1ccccc1,0,89
Cc1ccc(-n2nc3c(c2NC(=O)c2ccc([N+](=O)[O-])cc2)CSC3)c(C)c1,0,50.0
CCN1CCC2(CC1)N=C(c1ccc(C)cc1C)CC(c1cc(Cl)ccc1O)N2 (configuration not stated),0,90
CN(C)c1ccc(NC(=O)CN2CCC(c3nc(-c4ccccc4Cl)no3)CC2)cc1,0,66.1
COc1ccc(C)cc1NC(=O)C(C)C,0,0
CC1=NOC(=O)/C1=C/c1ccccc1OCc1ccccc1F,0,0
CC1CN(S(=O)(=O)c2ccc3[nH]c4c(c3c2)CCCC4)c2ccccc2O1 (configuration not stated),0,96
COc1ccc(C2CC(c3ccccc3)=NN2C(=O)c2ccc(C)cc2)cc1 (configuration not stated),0,0
CN1CCN(c2ccc(-c3cccc(NC(=O)c4cccs4)c3)nn2)CC1,0,0
CC(=O)N1c2ccccc2NC2=C(C(=O)CC(C)(C)C2)C1c1ccccn1 (configuration not stated),0,0
Cc1cc(C)cc(-n2nnc(C(=O)NC(C)C)c2N)c1,0,0
COc1ccc(OCC2c3cc(OC)c(OC)cc3CCN2C(=O)c2cccc(OC)c2)cc1 (configuration not stated),0,0
N#C/C(=C\c1cccs1)c1nc(-c2ccc(F)cc2)cs1,0,0
CC1CCN(CC(O)COC2CCCC2)CC1 (configuration not stated),0,0
COc1cc(OC)cc(C(=O)N2CCc3cn(C)c4cccc(c34)C2)c1,0,55
O=C(NCc1ccccc1)c1ccc(NC(=O)C2CC2)cc1N1CCOCC1,0,0
O=[N+]([O-])c1ccc(/C=C/S(=O)(=O)N2C=Cc3ccccc3C2c2c[nH]c3ccccc23)cc1 (configuration not stated),0,57
COc1cc(C2C(C#N)=C(N)N(c3cccc([N+](=O)[O-])c3)C3=C2C(=O)CCC3)cc(OC)c1OC (configuration not stated),85,0
COc1ccccc1Nc1nc(-c2ccc([N+](=O)[O-])cc2)nc2ccccc12,0,0
CC(C)OCCCNC(=O)c1ccc2c(c1)NC(=O)C1CCCCN21 (configuration not stated),0,0
Cc1ccc(-c2cc(=O)n(CC(=O)Nc3ccc(C)c(C)c3)[nH]2)cc1,0,0
Cc1ccc(S(=O)(=O)c2ccccc2)cc1S(=O)(=O)N1CCOCC1,0,0
SMILES,Pf apPOL inh,mHTT CaM bind
CCS(=O)(=O)N1CCCc2cc(NC(=O)c3ccco3)ccc21,0,0
Cc1cc(F)ccc1NC(=O)c1csc2c1CCCC2,0,0
O=[N+]([O-])c1ccc(OCCOc2cccc3cccnc23)cc1,0,0
O=C(Cc1nc(-c2ccccn2)n[nH]1)NC1CC1,0,100
COc1ccccc1C(=O)N1CCN(C(=O)C(c2ccccc2)c2ccccc2)CC1,0,0
CCN(CC)c1ccc(C2NN=C(Cc3ccccc3)S2)cc1 (configuration not stated),0,85.0
Cn1c(Oc2ccc(Cl)cc2)nc2c1c(=O)n(Cc1ccc(F)cc1)c(=O)n2C,0,0
O=C(CC(NS(=O)(=O)c1ccc(Br)cc1)c1ccco1)NCc1cccnc1 (configuration not stated),0,0
O=[N+]([O-])C(=C1SCCS1)C(=C(Cl)Cl)N1CCCCC1,0,70
COc1cccc(C2C(C#N)=C(N)OC3=C2C(=O)CCC3)c1 (configuration not stated),0,0
CCOc1nnc(-c2ccc(C)cc2)c2ccccc12,0,0
Cc1nc(SCC(=O)c2cccc([N+](=O)[O-])c2)n[nH]1,0,0
COCCN=C1Nc2ccccc2NC12CCCN(C(=O)Nc1ccc(F)cc1F)C2 (configuration not stated),0,99.8
OCCNc1nc(N2CCCCC2)nc(N2CCCCC2)n1,-,0
O=C1CCCC2=C1C(c1ccc(Cl)cc1Cl)Nc1ccccc1N2 (configuration not stated),0,0
C=CCc1ccc(OCC(O)CN2CCN(c3ccccc3)CC2)c(OC)c1 (configuration not stated),0,0
CCOc1ccc(C(=O)NCC(c2cccnc2)N2CCc3ccccc3C2)cc1 (configuration not stated),0,0
O=C(NCCc1cscn1)C1CCN(C(=O)c2c(F)cccc2F)CC1,0,0
Cc1ccc(O)c(C2=NNC(O)(C(F)(F)F)C2)c1 (configuration not stated),0,0
CCc1ccc(NC(=O)N2CCc3nc4cc(-c5ccccc5Cl)[nH]n4c(=O)c3C2)cc1,0,0
CC1=C(C#N)C(=O)N(CC(C)O)C(=O)/C1=C\c1ccc(-c2ccc(Cl)cc2)o1 (configuration not stated),0,0
COc1ccc(NC(=O)c2ccc(C)cc2Cl)cc1OC,0,0
Fc1cccc(-c2nnc3n2N=C(c2ccc(Cl)cc2)CS3)c1,0,0
Cc1cc(Br)ccc1NC(=O)CCNS(=O)(=O)c1cccs1,0,0
